In PubChem BioAssay AID2685 (National Center for Advancing Translational Sciences (NCATS), 2010):
About 2,100 (0.66%) of roughly 320,000 compounds were called active. Not shown: some 53% with an inconclusive outcome. Calls come from the whole dose curve; as a rule, active = well fitted inhibition curve with a large enough effect in the signal ratio, with a control signal flat (not every such curve was filed as active); inconclusive = small, poorly fitted or top-dose-only effect, or effect the other way, or a change in a side signal; inactive = flat fitted curve, though single readings scatter; the % refers to the signal ratio. This excerpt belongs to a sample that is enriched for actives.

Experiment: qHTS Assay for Lipid Storage Modulators in Drosophila S3 Cells;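 for cell number change: cells counted by Cell Tracker Red CMTPX staining in the red channel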; for lipid storage change, negative = inhibition: % is set by controls: 0 for no effect and ±100 for the full control effect
Conditions: BODIPY lipid droplet fluorescence, 18-24 h, cells fed with added oleic acid; cell number change: measured here: cell count max response; series mostly up to 46.1 µM; lipid storage change, negative = inhibition: at the top concentration
In short: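 Drosophila S3 cells loaded with oleic acid (400 uM, as added) and compounds at several concentrations; lipid droplets imaged by 488-nm laser-scanning cytometry, 500–530 nm intensity and object ratio to cell channel. Percent activity normalized to 20 uM Triacsin C.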
Potency is the fitted concentration of half-maximal effect.

| SMILES | lipid storage change, negative = inhibition | cell number change [%] | Potency | outcome |
| --- | --- | --- | --- | --- |
| Nc1c(O)ccc2c1C(=O)c1ccccc1C2=O | -9.3% (inactive) | -17.1 | – | – |
| CCCCC1CCC(C(=O)N(C)CC(=O)Nc2cccc(F)c2)CC1 (centres undefined) | – | 20.8 | 0.651 µM (active) | – |
| O=C(COc1ccc(S(=O)(=O)N2CCOCC2)cc1)Nc1ccccc1Cl | – | 7.69 | 1.84 µM (active) | – |
| Cc1cc(=O)oc2cc(OCC(=O)OCC(=O)Nc3ccc(C(N)=O)cc3)ccc12 | 17.8% (inactive) | 4.9 | – | – |
| CC(C)N(C)CCOC(=O)c1ccc2c(c1)OCCO2 | 4.51% (inactive) | -0.0823 | – | – |
| COc1cc(C(c2sc3ncnn3c2O)N2CCN(c3ccccc3F)CC2)cc(OC)c1OC (centres undefined) | 1.93% (inactive) | 14.8 | – | – |
| CN(c1ccc(C(=O)Nc2ccccc2C(=O)N2CCOCC2)cc1)S(C)(=O)=O | -2.12% (inactive) | -16 | – | – |
| COc1ccc(OC)c(NC(=O)c2cc3n(n2)C(C(F)(F)F)CC(c2ccc4c(c2)OCO4)N3)c1 (centres undefined) | -0.757% (inactive) | 16.6 | – | – |
| O=C(CN1CCN(Cc2ccccc2Cl)CC1)N/N=C/c1cccs1 | 0.0195% (inactive) | 19.5 | – | – |
| Cc1cc(C)c2nc(NC(=O)c3ccc([N+](=O)[O-])o3)sc2c1 | -12.7% (inactive) | 8.03 | – | – |
| CSc1nc(=S)n(Cc2ccccc2)c(C)c1C(C)=O | 0.545% (inactive) | 2.19 | – | – |
| COc1nn(CC(=O)N2N=C(C)CC2(O)C(F)(F)F)cc1[N+](=O)[O-] (centres undefined) | 7.76% (inactive) | 11.8 | – | – |
| CCOCCCNCC(=O)NC1(C)C2CCC(C2)C1(C)C (centres undefined) | – | -12.8 | 1.3 µM (active) | – |
| CCCCn1nnnc1SCC(=O)NNC(=O)c1ccco1 | -4.32% (inactive) | 1.07 | – | – |
| CCCC(=O)NCCSC | 5.9% (inactive) | -17.4 | – | – |
| C/C(=N\NC(=O)c1ccn(C)n1)c1ccc(NC(=O)C2CCC2)cc1 | – | -21.2 | 13 µM (active) | – |
| COc1cccc(C2NC(=O)NC(C)=C2C(=O)Nc2cc(OC)ccc2OC)c1 (centres undefined) | 15.1% (inactive) | 10.2 | – | – |
| CCC(CC)C(=O)NCCc1ccc(F)cc1 | – | 0.621 | 25.9 µM (active) | – |
| C=C(C)C1CC=C(C)/C(=N\NC(=O)CCC(=O)Nc2ccc(C)c(C)c2)C1 (centres undefined) | -0.891% (inactive) | 1.45 | – | – |
| COc1cccc(NC(=O)CN(C)C(=O)C(C)Sc2ccccc2)c1 (centres undefined) | 4.76% [at 0.0737 µM] (inactive) | – | – | – |
| COC(=O)c1cccc(-c2ccc(/C=N/N3C(=O)C4C5C=CC(C6CC56)C4C3=O)o2)c1 (centres undefined) | -10.1% (inactive) | -7.37 | – | – |
| CC(O)CCc1nc2ccc(C(=O)O)cc2[nH]1 (centres undefined) | -7.1% (inactive) | 3.44 | – | – |

| SMILES | lipid storage change, negative = inhibition | cell number change [%] | Potency | outcome |
| --- | --- | --- | --- | --- |
| Cc1cc(C(=O)NNC(=S)NCc2ccco2)nn1C | 24.4% (inactive) | – | – | – |
| Cc1ccc(OCC(=O)N2CCN(C(=O)Cc3ccccc3)CC2)cc1 | 9.56% (inactive) | 24.1 | – | – |
| O=C(CSc1ncnc2ccccc12)Nc1ccc2c(c1)OCCO2 | 24.4% (inactive) | – | – | – |
| CCOC(=O)C1=C(CS(=O)(=O)c2ccc(Cl)cc2)NC(=O)NC1c1ccc(O)c(OC)c1 (centres undefined) | -8.07% (inactive) | 23 | – | – |
| Cc1nc2ccc(NS(=O)(=O)c3ccccc3F)cc2s1 | 12.6% (inactive) | 3.06 | – | – |
| Cc1ccc(S(=O)(=O)N2CCCCCC2)cc1[N+](=O)[O-] | -26% (inactive) | -8.44 | – | – |
| Cc1nc(Cl)sc1C(=O)Nc1ccccc1Cl | -5.61% (inactive) | -11.3 | – | – |
| COC(=O)CNC(=O)C1CCC(CNS(=O)(=O)c2cccc3nsnc23)CC1 (centres undefined) | 20.8% (inactive) | -18.8 | – | – |
| CC1Cc2ccccc2N1C(=O)COC(=O)C1=COCCO1 (centres undefined) | – | -1.1 | – | inactive |
| COc1cccc(CNC(=O)CCC(=O)N2Cc3cccc(OC)c3Oc3ncccc32)c1OC | -20.7% (inactive) | – | – | – |
| O=C(NCCOc1ccccc1)C1CCCN1C(=O)c1cccs1 (centres undefined) | -2.36% (inactive) | -1.16 | – | – |
| Cc1csc(NC(=O)CCC(=O)N(CC(=O)NC2CCCC2)Cc2ccco2)n1 | 8.55% (inactive) | 5.63 | – | – |
| CC(=O)N1N=C(c2ccc(NS(=O)(=O)c3ccccc3)cc2)CC1c1ccco1 (centres undefined) | – | -11.6 | 9.2 µM (active) | – |
| CN(C)CCN(C(=O)c1ccc(C(=O)c2ccccc2)cc1)c1nc2cc3c(cc2s1)OCO3 | 18.9% (inactive) | 29 | – | – |
| CN(C)CCOc1ccccc1-c1ccccc1 | – | -29.9 | 23.1 µM (active) | – |
| C[C@H](NC(=O)c1nc[nH]c1C(=O)N[C@@H](Cc1ccccc1)C(=O)OC(C)(C)C)C(=O)OCc1ccccc1 | – | 26.3 | 14.6 µM (active) | – |
| COc1ccc(C(=O)/C=C/Nc2ccc(S(=O)(=O)Nc3nc(C)cc(C)n3)cc2)c(OC)c1 | 0.417% (inactive) | 26.5 | – | – |
| Cc1ccc(N(Cc2ccccc2)C(=O)c2cccc(S(=O)(=O)N3CCN(C)CC3)c2)cc1 | – | -1.81 | – | inactive |
| CC(C(=O)NCc1ccc2c(c1)OCO2)N(c1ccccc1)S(C)(=O)=O (centres undefined) | 6.83% (inactive) | 7.31 | – | – |
| Cc1ccc(NS(=O)(=O)c2ccc3c(c2)oc(=O)n3C)cc1C | 4.4% (inactive) | 5.19 | – | – |
| Cc1cccc(-n2ncc3c(=O)[nH]c(SCC(=O)NCCC4=CCCCC4)nc32)c1 | -10.6% (inactive) | -11 | – | – |
| C/C(CS(=O)(=O)c1ccccc1)=N\O | -23.4% (inactive) | -17.1 | – | – |
